# Measured values as given in PubChem BioAssay (NCI).
# The panel holds about 83,000 compounds, 20% with a hit somewhere; the sample as a whole holds those more often.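 In brief: 96-well plates, 48 h treatment, single concentration, percent growth endpoint.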 Values without a mark were called inactive. The source made the active and inactive calls. Rule for the calls: active = growth percent below 10; inactive = the rest.
# Tests used:
# Experiment in all cases: NCI-60 one-dose screen, 48 h (100 = growth as untreated, 0 = no growth, -100 = all killed)
# DU-145 prostate = conditions: 10 µM unless noted
# K-562 leukemia = conditions: 10 µM unless noted
# MALME-3M melanoma = conditions: 10 µM unless noted
# MDA-MB-231 breast = conditions: 10 µM unless noted
# RXF 393 renal = conditions: 10 µM unless noted
# SF-268 CNS = conditions: 10 µM unless noted
# SF-295 CNS = conditions: 10 µM unless noted
# SF-539 CNS = conditions: 10 µM unless noted
# UACC-257 melanoma = conditions: 10 µM
# M14 melanoma = conditions: 10 µM unless noted
# HT29 colon = conditions: 10 µM unless noted
# SNB-75 CNS = conditions: 10 µM unless noted
# SNB-19 CNS = conditions: 10 µM unless noted
# U251 CNS = conditions: 10 µM unless noted
# PC-3 prostate = conditions: 10 µM unless noted
# SK-MEL-5 melanoma = conditions: 10 µM unless noted
# UACC-62 melanoma = conditions: 10 µM unless noted
# LOX IMVI melanoma = conditions: 10 µM unless noted
# SK-MEL-28 melanoma = conditions: 10 µM unless noted
# HCT-15 colon = conditions: 10 µM unless noted
Compound,growth (DU-145 prostate) [%],growth (K-562 leukemia),growth (MALME-3M melanoma),growth (MDA-MB-231 breast),growth (RXF 393 renal),growth (SF-268 CNS),growth (SF-295 CNS),growth (SF-539 CNS),growth (UACC-257 melanoma),growth (M14 melanoma),growth (HT29 colon),growth (SNB-75 CNS),growth (SNB-19 CNS),growth (U251 CNS),growth (PC-3 prostate),growth (SK-MEL-5 melanoma),growth (UACC-62 melanoma),growth (LOX IMVI melanoma),growth (SK-MEL-28 melanoma),growth (HCT-15 colon) [%]
CCOC(=O)c1c(NCC(=O)Nc2ccc(Br)cc2)sc2c1CCCC2,66.7,10.8%,21.7%,36.5%,-50.1% (active),58.4%,39.1%,12%,76.2%,46.3%,25.7%,46.2%,56.7%,-6.08% (active),55%,39.8%,46.9%,4.11% (active),67.6%,–
CC1(COc2ccc3ncc(C#Cc4cncc(C(=O)Nc5cc(C(C)(C)C)on5)c4)n3n2)COC1,53.5,16.2%,30.2%,30.7%,-2.4% (active),53.9%,22.6%,20.2%,79.9%,28.7%,101%,12.8%,60.9%,29%,43.4%,7.95% (active),29.6%,11%,51.4%,–
C#C[C@]1(O)CC[C@H]2[C@@H]3CC=C4c5sc(Nc6ccncc6)nc5CC[C@]4(C)[C@H]3CC[C@@]21C,21,2.23% (active),-71.1% (active),21.7%,-62.9% (active),-15.9% (active),-70.8% (active),-61.1% (active),-44.3% (active),-49.7% (active),-4.61% (active),-49.4% (active),-36.8% (active),1.97% (active),1.86% (active),-83.9% (active),-22.8% (active),–,-55.1% (active),–
COc1cc(/C=N/n2cnc3oc(-c4ccccc4)cc3c2=N)cc(CN2CCOCC2)c1O,89.3,5.46% (active),66.4%,51.4%,-18.4% (active),72.4%,68.1%,60.9%,110%,73%,60.3%,–,101%,53.7%,64.6%,62.3%,62.5%,8.3% (active),78.3%,–
COc1ccc(C2C(C#N)=C(N)Oc3c2sc2ccc(C)cc32)cc1 (stereo not drawn),36.3,18.2%,50%,42.2%,-7.62% (active),44.7%,9.1% (active),21%,57.1%,20.9%,25.3%,-3.3% (active),38.6%,26.9%,33.1%,2.75% (active),23.4%,38%,55.6%,–
C#C[C@]1(O)CC[C@H]2[C@@H]3CC=C4c5sc(Nc6cccc(Cl)n6)nc5CC[C@]4(C)[C@H]3CC[C@@]21C,24.5,3.91% (active),-20.2% (active),9.05% (active),-57.4% (active),-16.5% (active),-70.2% (active),-60.2% (active),-64.3% (active),-22.8% (active),3.69% (active),-25% (active),-1.43% (active),4.83% (active),4.35% (active),-90.7% (active),-14.4% (active),–,-59.9% (active),–
C#CCOc1ccccc1C(Nc1ccccc1)c1nnnn1C1CCCCC1 (stereo not drawn),105,77.5%,100%,96.1%,113%,93.7%,88.5%,101%,101%,–,105%,102%,94.7%,99.9%,92.6%,99.6%,63.3%,95.4%,101%,95.5
COc1ccc(-c2nnc(SCc3ccc(O)c4ncccc34)o2)cc1,32.7,16.3%,50%,52.1%,60.2%,30.9%,15.6%,27.2%,28.3%,31.4%,89.1%,–,22.3%,20%,26.2%,9.31% (active),42.8%,19.7%,41.7%,–
